Source: PubChem BioAssay (Tox21)
Several values for one entry are separate records, joined by “and”; a condition that tells them apart may be missing. Equal values may be shown once. Results filed as inconclusive are left out. Where a call stands in place of a potency, no number is given. Some structures have more than one record in an assay (separate samples or runs), and their calls can disagree. Activity calls are given as the source filed them. Calls come from the whole dose curve; as a rule, active = well fitted curve in the direction sought with a large enough effect in the repeat runs; inconclusive = weak or mixed curves; inactive = no such curve, though single readings can be large; an effect the other way counts as inactive or inconclusive.

How the values were obtained:
[1] = Caspase-3/7 induction in HepG2 cells by small molecules, qHTS assay (AID 1346978); note: nearly all actives have a fitted effect of over 15% in size; note: potency is the fitted concentration of half-maximal effect
Method in brief: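 Caspase-3/7 induction was measured by Caspase-Glo 3/7 luminescence (30 min, room temperature) after a 17 hr compound exposure of wild-type HepG2 cells seeded at 2,000 per well and pre-incubated 5 hr.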

[2] = Caspase-3/7 induction in CHO-K1 cells by small molecules, qHTS cell viability counter screen (AID 1346979); note: nearly all actives have a fitted effect of over 35% in size; note: potency is the fitted concentration of half-maximal effect
Method in brief: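 To flag cytotoxic compounds, treated CHO-K1 wild-type cells were given CellTiter-Fluor at 16hr and read fluorescently after 1hr at 37C; the caspase-3/7 luminescence was measured in these same wells.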

[3] = Caspase-3/7 induction in CHO-K1 cells by small molecules, qHTS assay (AID 1346980); note: nearly all actives have a fitted effect of over 15% in size; note: potency is the fitted concentration of half-maximal effect
Method in brief: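 Luminescent Caspase-Glo 3/7 read (30min, room temperature) quantified apoptosis induction. Cells were wild-type CHO-K1, treated with compound for 17hr at 37 C and 5% CO2.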

[4] = Caspase-3/7 induction in HepG2 cells by small molecules, qHTS cell viability counter screen (AID 1346981); note: nearly all actives have a fitted effect of over 30% in size; note: potency is the fitted concentration of half-maximal effect
Method in brief: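 In this quantitative HTS counter screen, compounds delivered in DMSO were left on unmodified HepG2 cells for 16 hr at 37 C. Viability was then determined fluorometrically with CellTiter-Fluor, in parallel with caspase-3/7 induction in the same wells.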

[5] = biological target: Nuclear receptor subfamily 1 group I member 2 (Homo sapiens) (UniProt O75469); experiment: Human pregnane X receptor (PXR) small molecule agonists, qHTS assay (AID 1346982); note: nearly all actives have a fitted effect of over 35% in size; note: potency is the fitted concentration of half-maximal effect
Sequence of Nuclear receptor subfamily 1 group I member 2 (Homo sapiens) (O75469 whole entry, looked up): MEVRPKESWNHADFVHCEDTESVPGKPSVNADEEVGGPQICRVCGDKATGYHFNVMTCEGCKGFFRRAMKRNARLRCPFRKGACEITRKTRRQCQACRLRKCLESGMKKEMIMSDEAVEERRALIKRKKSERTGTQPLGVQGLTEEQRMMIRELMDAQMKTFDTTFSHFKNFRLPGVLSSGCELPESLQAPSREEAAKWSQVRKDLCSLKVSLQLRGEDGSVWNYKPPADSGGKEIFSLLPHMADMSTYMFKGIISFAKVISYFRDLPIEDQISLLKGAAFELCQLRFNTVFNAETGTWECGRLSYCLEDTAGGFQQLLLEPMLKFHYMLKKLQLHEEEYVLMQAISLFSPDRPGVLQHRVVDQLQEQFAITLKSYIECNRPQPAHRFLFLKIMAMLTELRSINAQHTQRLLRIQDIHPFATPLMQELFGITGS
Method in brief: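 Reporter HepG2 cells expressing PXR-Luc are cultured in charcoal-stripped FBS (5%), treated with compounds for 24 hr at 37 C, and assayed by ONE-Glo luminescence after 30 min at room temperature.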

[6] = biological target: Cytochrome P450 2D6 (Homo sapiens) (UniProt P10635); experiment: Cytochrome P450 Family 2 Subfamily D Member 6 (CYP2D6) small molecule antagonists: luciferase reporter qHTS assay (AID 1671196); note: nearly all actives have a fitted effect of over 50% in size; note: potency is the fitted concentration of half-maximal effect
Sequence of Cytochrome P450 2D6 (Homo sapiens) (P10635 whole entry, looked up): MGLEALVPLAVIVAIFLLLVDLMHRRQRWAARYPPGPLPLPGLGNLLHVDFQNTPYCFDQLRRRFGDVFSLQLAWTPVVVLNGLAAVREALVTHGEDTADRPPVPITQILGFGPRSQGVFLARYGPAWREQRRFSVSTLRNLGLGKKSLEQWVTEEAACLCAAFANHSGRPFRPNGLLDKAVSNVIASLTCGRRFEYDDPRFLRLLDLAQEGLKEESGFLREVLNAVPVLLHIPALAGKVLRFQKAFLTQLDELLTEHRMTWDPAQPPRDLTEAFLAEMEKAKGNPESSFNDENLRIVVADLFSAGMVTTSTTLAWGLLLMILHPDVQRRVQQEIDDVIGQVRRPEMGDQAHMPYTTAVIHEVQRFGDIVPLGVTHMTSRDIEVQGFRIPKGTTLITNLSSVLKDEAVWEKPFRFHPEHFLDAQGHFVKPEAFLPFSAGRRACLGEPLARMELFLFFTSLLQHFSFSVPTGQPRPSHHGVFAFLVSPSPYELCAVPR
Method in brief: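 Test chemicals meet CYP2D6 plus proluciferin substrate (10 min, RT); NADPH regenerating solution then drives turnover for 1 h. Detection reagent halts the reaction; luminescence measured after 20 min.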

[7] = biological target: Cytochrome P450 2C19 (Homo sapiens) (UniProt P33261); experiment: Cytochrome P450 Family 2 Subfamily C Member 19 (CYP2C19) small molecule antagonists: luciferase reporter qHTS assay (AID 1671197); note: nearly all actives have a fitted effect of over 65% in size; note: potency is the fitted concentration of half-maximal effect
Sequence of Cytochrome P450 2C19 (Homo sapiens) (P33261 whole entry, looked up): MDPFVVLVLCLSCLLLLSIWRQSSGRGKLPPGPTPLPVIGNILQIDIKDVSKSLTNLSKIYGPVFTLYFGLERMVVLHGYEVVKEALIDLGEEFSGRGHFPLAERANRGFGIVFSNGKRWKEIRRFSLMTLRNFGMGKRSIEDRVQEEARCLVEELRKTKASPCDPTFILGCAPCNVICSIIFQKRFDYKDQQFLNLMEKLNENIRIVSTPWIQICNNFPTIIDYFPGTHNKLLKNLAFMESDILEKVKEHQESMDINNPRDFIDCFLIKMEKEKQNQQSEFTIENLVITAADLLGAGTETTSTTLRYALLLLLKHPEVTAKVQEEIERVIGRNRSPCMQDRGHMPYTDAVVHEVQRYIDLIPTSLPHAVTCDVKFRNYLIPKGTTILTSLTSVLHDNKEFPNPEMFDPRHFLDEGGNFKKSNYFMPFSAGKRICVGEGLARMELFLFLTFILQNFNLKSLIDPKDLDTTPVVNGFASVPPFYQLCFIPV
Method in brief: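 Quantitative high-throughput screen of the Tox21 library using CYP2C19 with proluciferin substrate. Reaction: NADPH regeneration, 37C, 1 h, after 10 min compound preincubation at room temperature. Readout: luminescence.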

[8] = biological target: Cytochrome P450 2C9 (Homo sapiens) (UniProt P11712); experiment: Cytochrome P450 Family 2 Subfamily C Member 9 (CYP2C9) small molecule antagonists: luciferase reporter qHTS assay (AID 1671198); note: nearly all actives have a fitted effect of over 50% in size; note: potency is the fitted concentration of half-maximal effect
Sequence of Cytochrome P450 2C9 (Homo sapiens) (P11712 whole entry, looked up): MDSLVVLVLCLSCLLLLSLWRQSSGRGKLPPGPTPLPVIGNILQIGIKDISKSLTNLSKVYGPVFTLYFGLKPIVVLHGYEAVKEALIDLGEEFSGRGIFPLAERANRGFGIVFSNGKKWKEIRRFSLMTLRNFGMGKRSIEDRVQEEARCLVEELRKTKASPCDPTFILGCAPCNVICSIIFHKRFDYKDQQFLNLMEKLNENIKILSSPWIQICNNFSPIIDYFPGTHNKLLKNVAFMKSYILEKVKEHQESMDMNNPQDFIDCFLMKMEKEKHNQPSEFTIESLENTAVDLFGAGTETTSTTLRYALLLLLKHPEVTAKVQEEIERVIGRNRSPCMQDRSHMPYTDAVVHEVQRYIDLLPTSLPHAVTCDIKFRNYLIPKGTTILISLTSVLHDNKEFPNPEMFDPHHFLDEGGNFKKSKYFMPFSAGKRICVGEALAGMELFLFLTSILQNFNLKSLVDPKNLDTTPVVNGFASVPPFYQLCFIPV
Method in brief: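 Enzyme-substrate mix preincubated with compound 10 min at room temperature; reaction started with NADPH regeneration solution, 1 h 37C. Luminescent luciferin product read after 20 min detection reagent.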

[9] = biological target: Cytochrome P450 1A2 (Homo sapiens) (UniProt P05177); experiment: Cytochrome P450 Family 1 Subfamily A Member 2 (CYP1A2) small molecule antagonists: luciferase reporter qHTS assay (AID 1671199); note: nearly all actives have a fitted effect of over 50% in size; note: potency is the fitted concentration of half-maximal effect
Sequence of Cytochrome P450 1A2 (Homo sapiens) (P05177 whole entry, looked up): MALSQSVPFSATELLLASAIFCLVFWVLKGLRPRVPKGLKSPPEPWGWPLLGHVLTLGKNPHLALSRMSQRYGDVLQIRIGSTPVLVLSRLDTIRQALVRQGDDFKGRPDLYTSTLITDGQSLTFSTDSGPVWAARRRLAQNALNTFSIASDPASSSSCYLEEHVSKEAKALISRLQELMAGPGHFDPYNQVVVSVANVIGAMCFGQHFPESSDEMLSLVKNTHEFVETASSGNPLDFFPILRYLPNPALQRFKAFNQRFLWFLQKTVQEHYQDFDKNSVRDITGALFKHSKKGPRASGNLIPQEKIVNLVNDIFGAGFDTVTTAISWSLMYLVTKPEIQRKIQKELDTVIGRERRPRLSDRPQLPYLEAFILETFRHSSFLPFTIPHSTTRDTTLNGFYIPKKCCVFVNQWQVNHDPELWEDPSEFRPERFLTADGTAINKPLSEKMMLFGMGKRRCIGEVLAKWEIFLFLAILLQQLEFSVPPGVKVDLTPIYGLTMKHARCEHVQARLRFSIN
Method in brief: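 Steps: enzyme-substrate mix dispensed; test compounds and furafylline control pinned in; 10 min room temperature; NADPH regeneration solution added, 1 h; reaction stopped with luciferin detection reagent; luminescence read after 20 min.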

[10] = biological target: Voltage-gated inwardly rectifying potassium channel KCNH2 (Homo sapiens) (UniProt Q12809); experiment: Human Ether-a-go-go-Related Gene (hERG) channel small molecule antagonists: fluorescence cell-based qHTS assay (AID 1671200); note: nearly all actives have a fitted effect of over 50% in size; note: potency is the fitted concentration of half-maximal effect
Sequence of Voltage-gated inwardly rectifying potassium channel KCNH2 (Homo sapiens) (Q12809 whole entry, looked up): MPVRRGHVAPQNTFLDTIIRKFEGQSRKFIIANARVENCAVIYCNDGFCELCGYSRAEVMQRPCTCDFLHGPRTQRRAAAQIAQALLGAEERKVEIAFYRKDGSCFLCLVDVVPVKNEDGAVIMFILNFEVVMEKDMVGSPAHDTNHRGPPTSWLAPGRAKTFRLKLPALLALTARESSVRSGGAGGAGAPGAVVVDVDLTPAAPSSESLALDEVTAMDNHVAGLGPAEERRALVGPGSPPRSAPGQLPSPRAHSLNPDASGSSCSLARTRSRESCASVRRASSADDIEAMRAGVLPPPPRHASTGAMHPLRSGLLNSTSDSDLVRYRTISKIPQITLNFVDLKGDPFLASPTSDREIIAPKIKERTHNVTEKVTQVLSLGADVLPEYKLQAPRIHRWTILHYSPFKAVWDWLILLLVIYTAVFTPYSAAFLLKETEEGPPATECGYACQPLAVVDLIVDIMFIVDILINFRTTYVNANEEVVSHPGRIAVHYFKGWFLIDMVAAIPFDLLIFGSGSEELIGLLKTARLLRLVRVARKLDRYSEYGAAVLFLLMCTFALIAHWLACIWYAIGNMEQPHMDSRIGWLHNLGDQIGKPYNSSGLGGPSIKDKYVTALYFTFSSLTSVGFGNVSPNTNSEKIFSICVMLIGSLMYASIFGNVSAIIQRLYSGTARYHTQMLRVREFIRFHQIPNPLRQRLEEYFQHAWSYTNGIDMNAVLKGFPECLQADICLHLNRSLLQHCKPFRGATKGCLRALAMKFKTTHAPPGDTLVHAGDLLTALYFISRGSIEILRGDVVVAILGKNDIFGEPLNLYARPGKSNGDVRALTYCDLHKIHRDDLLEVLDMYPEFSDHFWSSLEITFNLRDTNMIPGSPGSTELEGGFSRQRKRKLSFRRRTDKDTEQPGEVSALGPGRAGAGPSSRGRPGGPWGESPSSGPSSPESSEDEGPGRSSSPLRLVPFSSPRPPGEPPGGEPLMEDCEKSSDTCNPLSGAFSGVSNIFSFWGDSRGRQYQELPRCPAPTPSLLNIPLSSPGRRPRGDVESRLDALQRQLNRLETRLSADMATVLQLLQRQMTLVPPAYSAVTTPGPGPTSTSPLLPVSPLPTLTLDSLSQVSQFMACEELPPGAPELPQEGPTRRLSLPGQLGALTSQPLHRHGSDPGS
Method in brief: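 Measured: Tl+ flux via fluorescence (480/540 nm) in hERG-expressing U2OS cells after 1 h dye loading at room temperature.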

[11] = biological target: Nuclear receptor subfamily 1 group I member 2 (Rattus norvegicus) (UniProt Q9R1A7); experiment: Rat pregnane X receptor (rPXR) activation by small molecules, qHTS assay (AID 1346983); conditions: rPXR luciferase reporter cells, One-Glo luminescence, 24 h; stronger effect = higher value; note: nearly all actives have a fitted effect of over 20% in size
Sequence of Nuclear receptor subfamily 1 group I member 2 (Rattus norvegicus) (Q9R1A7 whole entry, looked up): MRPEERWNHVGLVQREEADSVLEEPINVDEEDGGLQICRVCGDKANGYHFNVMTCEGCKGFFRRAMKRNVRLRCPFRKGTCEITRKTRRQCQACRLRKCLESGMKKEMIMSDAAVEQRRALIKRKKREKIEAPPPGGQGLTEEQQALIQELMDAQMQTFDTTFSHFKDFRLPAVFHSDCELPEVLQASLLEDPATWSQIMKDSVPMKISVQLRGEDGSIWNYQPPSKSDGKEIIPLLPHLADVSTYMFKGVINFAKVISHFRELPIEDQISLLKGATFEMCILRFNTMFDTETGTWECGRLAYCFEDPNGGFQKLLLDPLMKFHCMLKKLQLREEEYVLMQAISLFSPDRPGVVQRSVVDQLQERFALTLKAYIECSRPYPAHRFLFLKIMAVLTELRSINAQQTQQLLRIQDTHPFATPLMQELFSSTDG
Method in brief: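 Luminescent readout (One-Glo luciferase, 30 min room temperature) followed 24 hr compound treatment at 37 C of rPXR cells plated 2,000 per well and preincubated 5hr; qHTS format with compounds delivered in DMSO.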

[12] = biological target: Nuclear receptor subfamily 1 group I member 2 (Homo sapiens) (UniProt O75469); experiment: CYP3A4 induction through human pregnane X receptor (PXR) by small molecules, qHTS assay (AID 1346984); note: nearly all actives have a fitted effect of over 40% in size
Method in brief: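 Induction measured in HepG2-based DPX-2 cells co-expressing human PXR and a CYP3A4 promoter-driven luciferase. After a 24-hour compound exposure, cells received CYP3A4 luciferin substrate at 3uM final for 3 hours, and light output was then recorded.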

[13] = biological target: Nuclear receptor subfamily 1 group I member 2 (Homo sapiens) (UniProt O75469); experiment: Human pregnane X receptor (PXR) activation by small molecules, qHTS assay (AID 1346985); note: nearly all actives have a fitted effect of over 40% in size; note: potency is the fitted concentration of half-maximal effect
Method in brief: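 DPX-2 cells (HepG2 co-transfected with a PXR response element and a CYP3A4-promoter luciferase construct) were seeded at 2,000 per well, rested 5 hr at 37C, then exposed to DMSO-dissolved compounds for 24 hr. Activation was read as luciferase luminescence.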

[14] = biological target: Cytochrome P450 3A4 (Homo sapiens) (UniProt P08684); experiment: Cytochrome P450 Family 3 Subfamily A Member 4 (CYP3A4) small molecule antagonists: luciferase reporter qHTS assay (AID 1671201)
Sequence of Cytochrome P450 3A4 (Homo sapiens) (P08684 whole entry, looked up): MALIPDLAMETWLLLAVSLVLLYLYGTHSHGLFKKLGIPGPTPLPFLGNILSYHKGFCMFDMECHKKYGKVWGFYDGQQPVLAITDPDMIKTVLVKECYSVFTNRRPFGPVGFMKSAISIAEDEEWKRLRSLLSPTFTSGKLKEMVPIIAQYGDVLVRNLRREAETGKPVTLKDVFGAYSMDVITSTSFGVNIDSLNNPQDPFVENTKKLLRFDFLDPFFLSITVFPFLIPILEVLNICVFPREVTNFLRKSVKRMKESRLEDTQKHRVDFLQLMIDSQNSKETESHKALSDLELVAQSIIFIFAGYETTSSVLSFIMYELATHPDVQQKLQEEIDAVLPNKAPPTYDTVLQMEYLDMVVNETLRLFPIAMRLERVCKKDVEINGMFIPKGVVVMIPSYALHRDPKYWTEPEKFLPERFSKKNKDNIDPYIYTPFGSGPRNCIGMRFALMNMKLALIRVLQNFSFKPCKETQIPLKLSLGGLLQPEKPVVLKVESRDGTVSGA
Method in brief: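 Setup: enzyme-substrate mix, compound pin transfer, 10 min RT. Reaction: NADPH regeneration solution, 1 h RT. Readout: detection reagent stops turnover, luminescence measured after 20 min, expressed in relative luminescence units.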

Structure (SMILES) | Potency [1] | Potency [2] | Potency [3] | Potency [4] | Potency [5] | Potency [6] | Potency [7] | Potency [8] | Potency [9] | Potency [10] | max activation [11] | Potency [12] | Potency [13] | Potency [14]
Cc1ccc(S(=O)(=O)Oc2ccc(N=Nc3ccc(-c4ccc(N=Nc5c(O)ccc6cc(S(=O)(=O)O)cc(S(=O)(=O)O)c56)c(C)c4)cc3C)cc2)cc1 | inactive | 15.4 µM (active) and 10 µM (active) | inactive | 19.4 µM (active) and 15.9 µM (active) | 6.89 µM (active) and inactive | 40.1 µM (active) and 26 µM (active) | 28.4 µM (active) and 51.9 µM (active) | 35.7 µM (active) and 26 µM (active) | 56.6 µM (active) and 23.2 µM (active) | inactive |  |  |  | 
CC(=O)OCC1=C(C(=O)O)N2C(=O)[C@@H](NC(=O)Cc3cccs3)[C@H]2SC1 | inactive | inactive | inactive | inactive | inactive | inactive | inactive |  | inactive | inactive | -1.19% (inactive) | inactive | inactive | inactive
NC(=Nc1ccccc1)Nc1ccccc1 | inactive | inactive | inactive | 20.5 µM (active) | 3.86 µM (active) and 11.9 µM (active) | 212 nM (active) and 617 nM (active) | 39.9 µM (active) and inactive | 89.4 µM (active) and inactive | 50.2 µM (active) and inactive |  | -2.33% (inactive) | inactive | inactive | inactive
CN(C)c1ccc(C(=C2C=CC(=[N+](C)C)C=C2)c2ccccc2)cc1 | 4.33 µM (active) and 5.31 µM (active) and 5.96 µM (active) | 596 nM (active) [middle of 4 runs] | 5.96 µM (active) and 3.35 µM (active) | 19.3 µM (active) and 13.3 µM (active) and 23.7 µM (active) | 1.72 µM (active) and 2.11 µM (active) and 1.33 µM (active) | 7.97 µM (active) and 13.8 µM (active) and 15.5 µM (active) |  |  | 15.9 µM (active) and 13.8 µM (active) | 4.25 µM (active) [middle of 4 runs] | 11.8% (inactive) |  | inactive | 
CCCC(=O)c1ccccc1 | inactive | inactive | inactive | inactive | inactive | 31.7 µM (active) | inactive | inactive | inactive | inactive |  |  |  | 
CCC(C)(C)C(=O)O[C@H]1C[C@@H](C)C=C2C=C[C@H](C)[C@H](CC[C@@H]3C[C@@H](O)CC(=O)O3)[C@H]21 | inactive | inactive | inactive |  |  |  |  |  |  |  |  |  |  | 
O | inactive | inactive | inactive |  |  |  |  |  |  |  |  |  |  | 
CCC(C)(Oc1ccc(C2(c3ccc(OC(C)(CC)C(=O)O)cc3)CCCCC2)cc1)C(=O)O (configuration not stated) | inactive | inactive | inactive | inactive | inactive | inactive | inactive | inactive | inactive | inactive | -0.804% (inactive) | inactive | inactive | inactive
c1ccc2cc3c(ccc4ccccc43)cc2c1 | inactive | inactive | inactive | inactive | 27.4 µM (active) and 10.9 µM (active) | 35.7 µM (active) | 50.2 µM (active) | 25.2 µM (active) | 897 nM (active) and 894 nM (active) | inactive |  |  |  | 
CC(=O)O[C@]1(C(C)=O)CC[C@H]2[C@@H]3C[C@H](C)C4=CC(=O)CC[C@]4(C)[C@H]3CC[C@@]21C | inactive | inactive | inactive | inactive | 5.44 µM (active) | inactive | 15.9 µM (active) | 3.99 µM (active) and 13.8 µM (active) | inactive | inactive |  | inactive | 1.58 µM (active) | 
O=C1CC2(CCCC2)CC(=O)N1CCCCN1CCN(c2ncccn2)CC1 | inactive | 54.5 µM (active) and inactive | inactive |  |  |  |  |  |  |  |  |  |  | 
OCC(CO)N[C@H]1C[C@](O)(CO)[C@@H](O)[C@H](O)[C@H]1O | inactive | inactive | inactive | inactive | inactive | inactive | inactive | inactive | inactive | inactive | -3.54% (inactive) | inactive | inactive | inactive
COC(c1ccccc1)(c1ccccc1)[C@H](Oc1nc(C)cc(C)n1)C(=O)O | inactive | inactive | inactive | inactive | inactive | inactive | inactive | inactive | 17.4 µM (active) | inactive | -2.41% (inactive) | inactive | 10 µM (active) | 
O=C(OCc1ccccc1)c1ccc(O)cc1 | inactive | inactive | inactive | inactive | inactive |  |  |  |  | inactive | 0.826% (inactive) |  | inactive | 
O=c1n(CC2CO2)c(=O)n(CC2CO2)c(=O)n1CC1CO1 (configuration not stated) | 68.2 µM (active) | 60.8 µM (active) and 48.6 µM (active) | inactive | 54.2 µM (active) and 48.6 µM (active) | 17.1 µM (active) and 13.7 µM (active) | inactive | inactive |  |  | inactive | -2.73% (inactive) | inactive | inactive | 
Cc1cccc(O)c1C | inactive | inactive | inactive | inactive | inactive | inactive | 70.5 µM (active) and inactive | inactive | 46.1 µM (active) | inactive |  |  |  | 
